Source: PubChem BioAssay AID493231 (Broad Institute, 2011)
Entries with a potency or affinity are not part of this list. The source made the active and inactive calls. No rule for the calls is given here.

Biological target: Acyl-homoserine lactone acylase PvdQ (Pseudomonas aeruginosa (strain ATCC 15692 / DSM 22644 / CIP 104116 / JCM 14847 / LMG 12228 / 1C / PRS 101 / PAO1)) (UniProt Q9I194)
Experiment: P. aeruginosa PvdQ acylase inhibitors, dose response, biochemical, fluorescence, plate reader and imaging, cherry-picks (AID 493231);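 also: more negative values mean stronger inhibition of the acylase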
Settings: purified PvdQ acylase, fluorogenic substrate; series mostly up to 10 µM

Sequence of Acyl-homoserine lactone acylase PvdQ (Pseudomonas aeruginosa (strain ATCC 15692 / DSM 22644 / CIP 104116 / JCM 14847 / LMG 12228 / 1C / PRS 101 / PAO1)) (Q9I194 whole entry, looked up): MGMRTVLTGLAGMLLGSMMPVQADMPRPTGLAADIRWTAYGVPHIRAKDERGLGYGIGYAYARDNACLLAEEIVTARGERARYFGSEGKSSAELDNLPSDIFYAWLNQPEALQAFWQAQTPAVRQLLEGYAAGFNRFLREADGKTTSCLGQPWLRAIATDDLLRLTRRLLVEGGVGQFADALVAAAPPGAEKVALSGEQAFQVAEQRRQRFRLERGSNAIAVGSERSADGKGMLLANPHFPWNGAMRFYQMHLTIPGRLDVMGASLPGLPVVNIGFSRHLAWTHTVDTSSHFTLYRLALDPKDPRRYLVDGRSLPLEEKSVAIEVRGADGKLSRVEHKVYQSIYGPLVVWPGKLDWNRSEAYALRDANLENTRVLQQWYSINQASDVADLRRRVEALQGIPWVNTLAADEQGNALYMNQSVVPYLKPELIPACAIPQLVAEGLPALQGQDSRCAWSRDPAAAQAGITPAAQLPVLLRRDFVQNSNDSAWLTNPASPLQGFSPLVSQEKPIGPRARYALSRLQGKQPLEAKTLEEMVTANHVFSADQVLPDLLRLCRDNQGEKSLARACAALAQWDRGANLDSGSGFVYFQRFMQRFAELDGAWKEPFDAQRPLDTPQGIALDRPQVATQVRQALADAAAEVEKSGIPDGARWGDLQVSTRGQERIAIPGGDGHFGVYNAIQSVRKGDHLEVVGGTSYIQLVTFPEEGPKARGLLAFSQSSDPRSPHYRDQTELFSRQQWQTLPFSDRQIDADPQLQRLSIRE

outcome, inactive:
CCCSC1=C(C#N)C(c2ccc(OC)cc2)C2=C(CC(C)(C)CC2=O)N1 (stereo unspecified), COC(=O)c1ccccc1NC(=O)CN1CCC(NC(=O)c2ccc(C)cc2)CC1, Cc1ccc(S(=O)(=O)N(CC(=O)N2CCC(C)CC2)c2ccccc2)cc1, O=C1/C(=C/c2cccc([N+](=O)[O-])c2)Oc2cc(O)ccc21, CC1=C(C(=O)Nc2ccccc2)C(c2coc3ccccc3c2=O)C2=C(CCCC2=O)N1 (stereo unspecified), NS(=O)(=O)c1ccc(N2CCOCC2)c(C(=O)NCc2cccs2)c1, COc1ccccc1N(CC(O)Cn1ccnc1C)S(=O)(=O)c1ccccc1 (stereo unspecified), Cc1cc(/C=C2\Cc3ccccc3C2=O)c(C)n1-c1ccccc1, O=C(Nc1cccc(NC(=O)c2sc3ccccc3c2Cl)c1)c1ccco1, NC(=O)c1ncn([C@@H]2O[C@H](CNCc3ccc(-c4cc(C(F)(F)F)ccc4Cl)o3)[C@@H](O)[C@H]2O)n1, Cn1nnnc1SCC(=O)NCCCc1ccccc1, COc1cc(NC(=S)NC2CC(C)(C)NC(C)(C)C2)cc(OC)c1, O=C1CC(c2ccccc2)Cc2nc(NC3CC3)ncc21 (stereo unspecified), Cc1ccccc1-c1cc(C(=O)NCc2cccs2)nn1CC1CC(c2cccc([N+](=O)[O-])c2)=NO1 (stereo unspecified), CCOC(=O)c1cc(-c2cccc([N+](=O)[O-])c2)on1, O=C(Nc1cccc(Br)c1)c1ccc2c(c1)SC1=NS(=O)(=O)CCN12
